Screens: PubChem, National Center for Advancing Translational Sciences (NCATS)
In the library only some 11% were active in any assay of this set; here they are far more common.
IMPase cell inh – IMPase inhibition in cells; CHO-M1 cells, IP1 accumulation, HTRF TR-FRET ratio; inhibition (IP1 accumulation), % at 46.1 µM; 120,000 tested, under 10 active; AID 901; active means well fitted curve in the direction sought with a large enough effect in the signal ratio, not every such curve was filed as active; inconclusive means small, poorly fitted or top-dose-only effect, or a change in a side signal; inactive means no such curve, though single readings can be large or run the other way; the % refers to the signal ratio;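 further: cells stimulated with carbachol in lithium chloride buffer; higher means more IMPase inhibition seen as more IP1 and lower FRET ratio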
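Cellular IMPase inhibition is scored as a rise in cytosolic IP1, detected by competitive TR-FRET between d2-labelled IP1 and a europium anti-IP1 antibody. M1-expressing CHO cells were stimulated with carbachol for 30 min at 37C, with lithium (50 mM LiCl) present in the buffer.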
12-hLO inh – blocks human 12-lipoxygenase activity; AID 1452; purified 12-hLO, xylenol orange hydroperoxide absorbance; Potency, µM (highest dose often 57.1 µM), hits mostly inhibitors; P18054; 150,000 compounds, 0.12% hits; active means well fitted curve in the direction sought with a large enough effect; inconclusive means small, poorly fitted or top-dose-only effect, or another doubt; inactive means no such curve, though single readings can be large; an effect the other way counts as inactive or inconclusive; further: nearly all actives have a fitted effect of over 55% in size
Target sequence (P18054 whole entry, looked up): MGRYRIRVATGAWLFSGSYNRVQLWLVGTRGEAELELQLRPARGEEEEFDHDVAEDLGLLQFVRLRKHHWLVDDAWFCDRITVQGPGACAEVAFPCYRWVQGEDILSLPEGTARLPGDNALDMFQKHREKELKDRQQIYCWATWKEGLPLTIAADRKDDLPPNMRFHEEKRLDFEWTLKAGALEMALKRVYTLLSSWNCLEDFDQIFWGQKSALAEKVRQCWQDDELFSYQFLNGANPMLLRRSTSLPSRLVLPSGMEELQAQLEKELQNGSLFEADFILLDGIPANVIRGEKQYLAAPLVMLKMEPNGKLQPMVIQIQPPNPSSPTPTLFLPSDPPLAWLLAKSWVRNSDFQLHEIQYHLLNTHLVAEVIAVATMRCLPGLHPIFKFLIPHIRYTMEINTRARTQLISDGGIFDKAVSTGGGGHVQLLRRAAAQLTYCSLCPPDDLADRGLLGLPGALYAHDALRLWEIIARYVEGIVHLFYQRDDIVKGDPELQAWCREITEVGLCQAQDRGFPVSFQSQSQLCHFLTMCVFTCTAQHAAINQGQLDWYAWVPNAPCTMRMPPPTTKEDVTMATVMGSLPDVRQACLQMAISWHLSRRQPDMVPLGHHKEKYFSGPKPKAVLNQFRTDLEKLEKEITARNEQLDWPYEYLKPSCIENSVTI
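Hydroperoxide output read as Fe(III)-xylenol orange absorbance, 573-to-405 nm ratio, after 30 min reaction with 40 uM arachidonic acid. Enzyme: 150 nM purified human 12hLO, 15 min compound preincubation; 25 mM Hepes pH 7.0, room temperature.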
ALDH1A1 block – ALDH1A1 (human) enzyme inhibition; P00352; Purified ALDH1A1, NADH fluorescence, propionaldehyde substrate; Potency, µM (doses to about 75.3 µM), hits mostly inhibitors; 220,000 compounds, 7.3% hits; AID 1030
IMPase Li inh – IMPase inhibition in cells with lithium potentiation; CHO-M1 cells, IP1 TR-FRET (IP-One), carbachol + lithium; Potency, µM (highest dose often 59.4 µM), most hits filed as inhibitors; 210,000 compounds, 0.35% hits; AID 1457; active means well fitted curve in the direction sought with a large enough effect; inconclusive means small, poorly fitted or top-dose-only effect, or another doubt; inactive means no such curve, though single readings can be large; an effect the other way counts as inactive or inconclusive;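 further: IP1 builds up when IMPase is blocked and the TR-FRET signal falls; nearly all actives have a fitted effect of over 50% in size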
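Lithium-sensitised IP1 accumulation assay; M1-expressing CHO cells treated 30 min at 37C with compound. Competitive antibody detection by time-resolved FRET followed a 10 min room-temperature lysis step.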
PNC assembly inh – inhibitors of perinucleolar compartment assembly; PC3M PTB-GFP, PNC prevalence imaging, 16 h; active compounds read low; activity change (PNC), negative = inhibition, % at 10 µM; 140,000 compounds, 3.1% hits;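 active means readout at or below -70, meaning at least 70% loss of cells showing the perinucleolar compartment, a nuclear body marking cancer cells; inconclusive means readout between -30 and a set limit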
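Read-out is percentage of cells bearing a perinucleolar compartment, from automated 20x imaging of fixed, Hoechst-stained PC3M PTB-GFP cells. Cells were seeded 4 h, then exposed 16 h to compound (23 nl of library stock) in duplicate plates.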
HPGD inh – inhibitors of human 15-hydroxyprostaglandin dehydrogenase (HPGD) | 150,000 compounds, 4.3% hits | P15428 | Potency, µM, actives largely listed as inhibitors | AID 894 | purified HPGD, NADH fluorescence kinetic, PGE2 substrate
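NADH formation kinetics: reaction with 30 uM PGE2 and 1 mM NAD+ (final), 20 nM enzyme, Tris-HCl pH 8 with Tween 20, after 15 min compound preincubation at room temperature. Fluorescence change, last versus first of five reads.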
A number is an active result; . = inactive; ? = inconclusive; / = no result given; [ ] = remark or other dose. Unless noted, the call rests on the fitted dose curve; in most records, active means well fitted inhibition curve with a large enough effect (not every such curve was filed as active); inconclusive means small, poorly fitted or top-dose-only effect, or another doubt; inactive means no such curve, though single readings can be large or run the other way.

SMILES | IMPase cell inh | 12-hLO inh | ALDH1A1 block | IMPase Li inh | PNC assembly inh | HPGD inh
CC(C)C(C)C | / | . | . | . | / | .
COc1ccc(CCNC2CC(=O)N(N(C)C)C2=O)cc1OC (stereo not drawn) | / | / | . | . | / | /
COc1cccc([C@@H]2Oc3ccc(OC)cc3C[C@H]2OC(=O)NS(=O)(=O)c2ccc(F)cc2)c1 | / | / | . | . | / | .
S=C(NCCc1ccccc1)NCCc1ccccc1 | / | . | . | . | . | .
CC(C)(C)N1C(=O)[C@H]2[C@@H]3[C@H](O)[C@H](O)CC(=O)[C@H]3CC[C@H]2C1=O | / | / | .[13.5 µM] | / | / | /
O=C(Nc1ccccc1C(=O)N1CCCC1)c1cccc(S(=O)(=O)N2CCCCCC2)c1 | . | . | . | . | . | .
Cc1ccc(N2C(=O)CS/C2=C(\C(Cl)=C(Cl)Cl)[N+](=O)[O-])cc1 | . | ? | 20µM | . | . | .
COc1ccc(NC(=O)C/C(C)=N/NC(=O)C(=O)Nc2cccc(Cl)c2C)c(OC)c1 | / | / | 1.3µM | . | / | /
Cc1ccc(-n2ncc3c(NCc4ccco4)ncnc32)c(C)c1 | . | . | . | . | ? | 3.55µM
COC(=O)CCC(=O)OC1(C)C(=O)C=C2C=C(CCCNC(=O)OC(C)(C)C)OC=C2C1=O (stereo not drawn) | / | . | . | . | / | .
O=C(c1ccncc1)N1CCC2(CC1)CN(Cc1cc(C(F)(F)F)cc(C(F)(F)F)c1)C2 | / | . | . | . | / | .
CCN(CC)c1ccc(C=C2C(=O)OC(c3ccccc3)OC2=O)cc1 (stereo not drawn) | / | / | 0.28µM | . | / | /
CCN1C(=O)/C(=C/N2CC(C)CC(C)C2)SC1=S (stereo not drawn) | . | . | ? | . | -88.8 | .
COc1ccccc1N1CCN(CC(=O)Nc2sccc2C#N)CC1 | . | . | ? | . | . | .
CC1(C)CC(=O)C2=C(C1)OC(N)=C(C#N)C21CCN(C(=O)OCc2ccccc2)CC1 | . | . | 10µM | . | . | .
Cc1ccc(CNC(=O)Cc2ccc(-n3cccc3)cc2)cc1 | / | . | . | . | . | .
CCCC[C@@H](NC(=O)[C@@H](Cc1cn(C(=O)OC)c2ccccc12)NC(=O)[C@H](CC(C)(C)C)NC(=O)N1[C@H](C)CCC[C@@H]1C)C(=O)O | / | .[0.00818 µM] | . | . | / | .
COc1ccc(C(=O)OCCN2CCOCC2)cc1 | . | . | . | . | -100 | .
CN(C)/C=C1\NC(=S)N(c2ccccc2)C1=O | / | / | ? | . | / | /
O=C(CCCNS(=O)(=O)c1cccc2nsnc12)NCc1ccccc1 | . | . | 5µM | / | ? | /
O=C(O)CN1CCCC1=Nc1ccccc1 | . | . | 89µM | . | . | .
O=c1c(-c2ccccc2)nc2cnc(Oc3cccc(Cl)c3)nc2n1C[C@H]1CCCO1 | / | / | ? | . | / | /
CC(C)NC(=S)N1CCN(Cc2ccc3c(c2)OCO3)CC1 | / | / | 22.4µM | . | / | /
O=C(CCN1CCOCC1)c1ccc2c(c1)OCCO2 | . | . | 0.45µM | . | . | .
Cc1ccc(N(CC(=O)Nc2ccc(-c3nc4ccc(C)cc4s3)cc2)S(C)(=O)=O)cc1 | . | . | ? | 12.6µM | . | ?
NNC(=O)c1ccc(Cn2cc(Br)cn2)cc1 | / | . | 5.6µM | . | -114 | .
Fc1ccccc1N1CCN(C(c2ccncc2)c2nnnn2C2CCCC2)CC1 (stereo not drawn) | . | . | 25µM | . | . | .
CN(C)c1ncc2nc(-c3cccs3)c(=O)n(C[C@H]3CCCO3)c2n1 | / | / | ? | . | / | /
